Experiment: growth of efflux-deficient E. coli DRC39 – strain DRC39, OD650, 48 h, E. coli filamentation inducers, primary screen (AID 1179);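 note: screen aims at cell division blockers that make cells filament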
Details: E. coli DRC39 delta-acrAB growth, higher = more signal, called active from +8 up or from −8 down

z-score, inactive:
COCCOC(=O)N1C(=O)[C@@]2(c3cc(C#CC4=CCCCC4)ccc31)[C@H](C(=O)NC[C@H](O)c1ccccc1)[C@H]1C(=O)O[C@H](c3ccccc3)[C@H](c3ccccc3)N1[C@@H]2c1ccc(OCCO)cc1 0.0077, CCC#CCN(Cc1ccccc1Br)[C@H](/C=C/c1ccccc1)[C@@H](O)Cc1ccccc1 0.994, C=C(CCCC)/C(=C/C[C@@H](OC(=O)c1ccncc1)c1cccc(OCCO)c1)c1cc(C(=O)OC)ccc1OC 1.33, NC(=O)NCC#Cc1ccc2c(c1)[C@]1(C(=O)N2)[C@H](c2ccccc2OCCO)N2[C@H](c3ccccc3)[C@H](c3ccccc3)OC(=O)[C@H]2[C@@H]1C(=O)N1CCN(c2ncccn2)CC1 0.158, O=C1OCC=C[C@H]2OC34C=CCN(Cc5ccccc5)C(=O)[C@H]3N(CCO)C(=O)[C@@H]4[C@@H]12 (stereo partly specified) 0.186, Cc1ccc(S[C@]2(C(=O)NC(C)C)CC(=O)N(Cc3cc(C(F)(F)F)cc(C(F)(F)F)c3)[C@@H]2c2ccc(CO)cc2I)cc1 1.02, COc1ccc(C(=O)Nc2ccc(CN3C(=O)[C@]4(O[C@H](CCn5cc(CCO)nn5)[C@@H]([Si](C)(C)c5ccc(OC)cc5)[C@@H]4C)c4ccccc43)cc2)cc1 0.72, COC(=O)[C@@]1(Cc2ccccc2)[C@H]2c3cc(C(=O)N4CCCC4)n(CCN4CNCC4=O)c3C[C@H]2CN1C(=O)c1ccccc1 -0.321, CCCNC(=O)[C@@H]1c2ccccc2C(=O)N(C2CCCCC2)[C@H]1c1ccc(CO)cc1 0.521, CC(C)C[C@@H]1NC(=O)[C@H]2C[C@@H](C(=O)NCCCCCC[N+](C)(C)C)[C@@H](c3ccc(O)cc3)N2C1=O 0.19, O=C(NCc1ccccc1)[C@@]1(Cc2ccccc2)COC(c2ccc(OCCCO)cc2)=N1 -0.762, C=CCN1C(=O)[C@@]2(Cc3ccccc3)N=C(c3ccc(OCCCO)cc3)O[C@H]2c2ccccc21 -0.239, COCCCNC(=O)[C@@H]1c2ccccc2C(=O)N(CC23CC4CC(CC(C4)C2)C3)[C@H]1c1ccc(CO)cc1 -0.543, [N-]=[N+]=NCc1ccccc1[C@H]1OC(c2ccc(OCCCO)cc2)=N[C@@]1(Cc1ccccc1N=[N+]=[N-])C(=O)NCc1ccccc1 -0.321, O=C1C2C=CC(C(O)c3ccccc3)N(n3cnnc3)C2C(=O)N1Cc1ccccc1 (stereo unspecified) -1.03, CCCC[C@@H]1C[C@H]1[C@@H](NC(=O)c1ccccc1)c1ccccc1C(F)(F)F -0.464, COc1ccc(CCN2C(=O)[C@@]3(c4ccc([N+](=O)[O-])cc4)CC(=O)N(CC45CC6CC(CC(C6)C4)C5)[C@@H]3c3ccc(CO)cc32)cc1 0.241, O=C1O[C@@H](c2ccccc2)[C@@H](c2ccccc2)N2[C@@H](c3ccc(OCCO)cc3)[C@]3(C(=O)Nc4ccc(C#CCCO)cc43)[C@@H](C(=O)N3CCN(c4ncccn4)CC3)[C@H]12 0.17, Cc1ccc(S[C@]2(C(=O)NC(C)C)CC(=O)N(C3Cc4ccccc4C3)[C@@H]2c2ccc(CO)cc2)cc1 -0.768, O=C1O[C@H](c2ccccc2)[C@H](c2ccccc2)N2[C@H]1[C@@H](C(=O)Nc1nc3ccccc3s1)[C@]1(C(=O)Nc3ccc(C#CC4=CCCCC4)cc31)[C@H]2c1ccccc1OCCO -1.24, C=CC[C@]1(C(=O)O)N=C(c2ccc(OCCCO)cc2)O[C@H]1c1ccccc1N=[N+]=[N-] 1.65, CCOC(=O)C1=C[C@@H](c2ccccc2)N(S(=O)(=O)c2ccc(C)cc2)[C@H]1c1ccc(F)cc1 -0.283, C=CCC(OC(C)=O)[C@@H]1[C@@H](N(Cc2cccc3ccccc23)C(=O)c2ccc(C)cc2)c2cc(OCCCO)ccc2N1C(=O)c1ccc(-c2ccccc2)cc1 (stereo partly specified) 0.861, COc1ccc(-c2cc3c(c(-c4ccccc4)n2)[Si](C(C)C)(C(C)C)O[C@H]3c2ccccc2)cn1 -0.508, Cc1ccc(S[C@]2(C(=O)O)CC(=O)N(Cc3cc(C(F)(F)F)cc(C(F)(F)F)c3)[C@@H]2c2ccc(CO)cc2I)cc1 -0.0983, O=C1O[C@H](c2ccccc2)[C@H](c2ccccc2)N2[C@H]1[C@@H](C(=O)Nc1nc3ccccc3s1)[C@]1(C(=O)Nc3ccc(C#CC4(O)CCCCCC4)cc31)[C@H]2c1ccc(O)cc1 -0.716, O=C1C2C=CC(C(O)C#Cc3ccccc3)N(Nc3ccccc3)C2C(=O)N1c1ccccc1 (stereo unspecified) -0.143, CN1C(=O)C2C=CC(C(O)C3CC=CCC3)N(Nc3ccccc3)C2C1=O (stereo unspecified) -0.196, COCCCNC(=O)[C@@]1(c2ccc([N+](=O)[O-])cc2)CC(=O)N(C2CCCCC2)[C@@H]1c1ccc(CO)cc1 -0.346, Cc1ccccc1C(O)C1C=CC2C(=O)N(c3ccccc3)C(=O)C2N1Nc1ccc(C#N)cc1 (stereo unspecified) 0.0888, CCOC(=O)C[C@H]1[C@H](OC(=O)Cc2ccc3c(c2)OCO3)[C@@H](NC(=O)c2ccc3ccccc3c2)c2cc(OCCCO)ccc2N1C(=O)Cc1ccc(OC)cc1 1.11, COC(=O)[C@@]1(Cc2ccccc2CN=[N+]=[N-])N=C(c2ccc(OCCCO)cc2)O[C@H]1c1ccccc1N=[N+]=[N-] -0.762, O=C/C=C/c1ccc(/C=C/c2ccccc2)cc1 1.56, CC(C)NC(=O)[C@@]1(Cc2ccccc2I)c2ccccc2C(=O)N(C2CCCCC2)[C@H]1c1ccc(CO)cc1 0.267, C=CCC(OC(C)=O)[C@@H]1[C@@H](N(Cc2cccc3ccccc23)C(=O)Cc2ccc(F)cc2)c2cc(OCCCO)ccc2N1C(=O)Cc1ccc2ccccc2c1 (stereo partly specified) 0.4, CCCC=C(CCC)[C@@H](NC(=O)c1ccc(C(F)(F)F)cc1)c1ccccc1 -0.221

From PubChem BioAssay
